Source: PubChem (National Center for Advancing Translational Sciences (NCATS))
Hits are enriched below; roughly 18% of the tested compounds scored in any of these assays.
IL1B secr inh – inhibitors of inflammasome signaling (IL-1 beta secretion) | THP-1 LPS/ATP IL-1B secretion, AlphaLISA, 16 h; stronger effect = lower value | activity change, % at 57.5 µM | 4.7% of 360,000 active | AID 743279; in the data active = activity change below about -50%; inconclusive = mostly about -30% to -49%
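Secreted IL-1B measured by AlphaLISA bead assay after 16 h compound exposure of THP-1 cells; compounds (final up to 57.5 uM) added 1 h before LPS (250 ng/mL) and ATP (1.25 mM) stimulation; lower signal means less secretion.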
CtBP-E1A blk – inhibitors of CtBP/E1A interaction. AlphaScreen GST-E1A/His-CtBP binding, 1536-well; stronger effect = lower value. activity change, % (concentration not given with the values). AID 651724. 0.49% of 340,000 active; in the data active = activity change below about -65%; inconclusive = mostly about -30% to -63%
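Protein mix (5X: 125 nM each GST-E1A, His-CtBP) was incubated with pinned compound 2 h at 37 deg C in dark, in 50 mM Tris pH 8.0 buffer with 300 mM NaCl. Glutathione donor and nickel acceptor beads followed; AlphaScreen signal read after 1 h.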
TDP1 block – inhibitors of human tyrosyl-DNA phosphodiesterase TDP1; 0.28% of 350,000 active; Q9NUW8; Potency, µM (doses to about 130 µM), usual class: inhibitors; recombinant TDP1, AlphaScreen DNA substrate cleavage; note: nearly all actives have a fitted effect of over 40% in size
Target sequence (Q9NUW8 whole entry, looked up): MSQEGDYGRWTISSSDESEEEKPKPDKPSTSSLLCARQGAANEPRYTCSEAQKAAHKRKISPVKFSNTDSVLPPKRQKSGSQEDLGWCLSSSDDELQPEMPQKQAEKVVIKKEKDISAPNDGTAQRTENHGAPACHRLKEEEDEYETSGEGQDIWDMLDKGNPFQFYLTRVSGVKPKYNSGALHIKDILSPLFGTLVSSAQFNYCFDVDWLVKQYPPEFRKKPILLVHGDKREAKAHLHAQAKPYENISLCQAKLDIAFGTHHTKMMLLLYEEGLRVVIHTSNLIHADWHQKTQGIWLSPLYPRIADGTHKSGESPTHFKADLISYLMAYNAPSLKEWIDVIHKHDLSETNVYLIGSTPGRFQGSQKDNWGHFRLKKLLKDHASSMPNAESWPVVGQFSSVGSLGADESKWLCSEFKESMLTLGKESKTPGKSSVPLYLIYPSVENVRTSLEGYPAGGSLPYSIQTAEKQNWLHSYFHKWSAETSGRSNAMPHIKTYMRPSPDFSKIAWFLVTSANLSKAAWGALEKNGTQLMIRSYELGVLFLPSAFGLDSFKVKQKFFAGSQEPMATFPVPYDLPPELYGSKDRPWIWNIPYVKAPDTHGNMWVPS
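Enzyme-compound mixtures sat 15 min at room temperature, followed by a 5 min reaction with 15 nM final substrate and 10 min with AlphaScreen beads. Recombinant human Tdp1 was used at 1 nM final.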
Six1-Eya2 inh – blocks human Six1 binding to Eya2 | Q15475+O00167 | AlphaScreen GST-Six1/His-Eya2 binding, biochemical; stronger effect = lower value | activity change, % (test concentration not listed) | 0.56% of 360,000 active | AID 651725; in the data active = activity change below about -65%; inconclusive = mostly about -30% to -63%
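AlphaScreen with GST-Six1 and His-Eya2 (5X mix: 250 nM and 500 nM), glutathione donor and nickel acceptor beads; buffer 50 mM Tris pH 8.0, 300 mM NaCl, 1 mM TCEP; 1 h at 37 C in the dark.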
TDP1 cell noCPT – qHTS for Inhibitors of human tyrosyl-DNA phosphodiesterase 1 (TDP1): qHTS in cells in absence of CPT | Potency, µM (doses to about 46.2 µM), most hits filed as inhibitors | 15% of 420,000 active | DT40 Tdp1-/- hTDP1 cells, no CPT, ATP luminescence, 48 h; note: nearly all actives have a fitted effect of over 55% in size
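Luminescent ATP content (CellTiter-Glo) served as the growth readout. Knockout chicken DT40 cells expressing human TDP1 were exposed to compounds without camptothecin for a minimum 48 hr at 37 °C.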
DT40 TDP1 CPT – DT40-hTDP1 cell growth loss with CPT; Potency, µM (doses to about 46.2 µM), usual class: inhibitors; 12% of 420,000 active; chicken DT40 Tdp1-/-;hTDP1 cells + 20 nM CPT, ATP luminescence, 48 h; note: nearly all actives have a fitted effect of over 55% in size
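Chicken DT40 Tdp1-/- cells stably complemented with human TDP1 were seeded at 400 cells/well in medium containing 20 nM camptothecin, exposed to pin-transferred compounds, and grown at 37 °C for at least 48 hr. Viability was read as ATP luminescence.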
Each line names hits and unclear results; the compound was inactive in the other large screens. Unless noted, calls come from the whole dose curve; as a rule, active = well fitted curve in the direction sought with a large enough effect; inconclusive = small, poorly fitted or top-dose-only effect, or another doubt; inactive = no such curve, though single readings can be large; an effect the other way counts as inactive or inconclusive.

CCOc1ccccc1NC(=O)c1c(NC(=O)C(C)Oc2cccc(Cl)c2)sc2c1CCCCC2 (centres undefined)	none (no result: IL1B secr inh, CtBP-E1A blk, Six1-Eya2 inh)
CCOC(=O)Nc1ccc2nc(N3CCCCCC3)sc2c1	TDP1 cell noCPT 2.6µM, DT40 TDP1 CPT 3.7µM (no result: CtBP-E1A blk, TDP1 block)
COc1cc(/C=C/C(=O)OC(C)C(=O)Nc2c(C)n(C)n(-c3ccccc3)c2=O)ccc1OCC#N (centres undefined)	none
COc1ccc(C2C=C(c3ccccc3)Nc3nc(NC(=O)/C=C/c4ccc(F)cc4)nn32)cc1 (centres undefined)	TDP1 cell noCPT 21µM, DT40 TDP1 CPT 21µM (no result: IL1B secr inh, CtBP-E1A blk, Six1-Eya2 inh)
Cc1cccc(NC(=O)CNC(=O)Cn2ncc(Cl)c(Cl)c2=O)c1C	IL1B secr inh -100, TDP1 block 14µM, TDP1 cell noCPT 9.2µM, DT40 TDP1 CPT 12µM
Cn1c(NC(=O)c2ccc(Cl)s2)cc(=O)n(C)c1=O	none
CC(=O)Nc1ccc(/C=N/NC(=O)CCN2CCN(c3ccccc3)CC2)cc1	none
COc1ccc(S(=O)(=O)N(CC(=O)NCCSc2ccccc2)c2ccc(Cl)cc2)cc1	TDP1 cell noCPT 12µM, DT40 TDP1 CPT 16µM (no result: IL1B secr inh, CtBP-E1A blk, TDP1 block, Six1-Eya2 inh)
CCN1C(=O)c2cccc3c(S(=O)(=O)N(C(=O)c4cccnc4)c4ccc(OC)cc4)ccc1c23	TDP1 cell noCPT 12µM, DT40 TDP1 CPT inconclusive
COCc1nnc(NC(=O)CCS(=O)(=O)c2ccccc2)s1	IL1B secr inh -97.4, TDP1 cell noCPT 16.4µM, DT40 TDP1 CPT 10.3µM
CCN(CCCNC(=O)CCn1c(=O)[nH]c2ccccc2c1=O)c1cccc(C)c1	none
COC(=O)c1cccc(Nc2cc(C)nc(-c3ccccc3O)n2)c1	CtBP-E1A blk inconclusive, TDP1 cell noCPT 16µM, DT40 TDP1 CPT inconclusive
COC(=O)CC/C(O)=C1\C(=O)CC(C)(C)CC1=Nc1ccccc1OC	TDP1 cell noCPT inconclusive, DT40 TDP1 CPT 23.1µM
CCCCn1nnnc1C(c1cc2ccccc2o1)N1CCCC1 (centres undefined)	DT40 TDP1 CPT inconclusive (no result: TDP1 block)
CCN(CC)CCC(c1ccc(N(C)C)cc1)c1c(OC)cc(OC)c2c1OC(=O)CC2c1ccc(OC)cc1 (centres undefined)	none (no result: IL1B secr inh, CtBP-E1A blk, Six1-Eya2 inh, TDP1 cell noCPT, DT40 TDP1 CPT)
O=C(NCc1cccc(C(F)(F)F)c1)c1ccc2sc(C3=C[C@@H](O)[C@@H](O)[C@@H](CO)O3)nc2c1	TDP1 cell noCPT 11.6µM, DT40 TDP1 CPT 11.6µM (no result: TDP1 block)
Cc1c(C(=O)OCc2ccccc2)[nH]c2c1C(=O)CC(c1ccco1)C2 (centres undefined)	TDP1 block inconclusive, TDP1 cell noCPT 0.92µM, DT40 TDP1 CPT 0.82µM
Cc1cc(C=O)c(C)c2c1[nH]c1ccccc12	IL1B secr inh -57, TDP1 cell noCPT 21µM, DT40 TDP1 CPT inconclusive (no result: TDP1 block)
CCN1CCN(c2ccc(S(=O)(=O)N3CCCCC3)cc2NC(=O)Cc2ccccc2F)CC1	TDP1 cell noCPT inconclusive, DT40 TDP1 CPT inconclusive
Cc1cc(=O)[nH]c(SCC(=O)Nc2cccc(C(F)(F)F)c2)n1	TDP1 cell noCPT inconclusive, DT40 TDP1 CPT inconclusive
Fc1c(F)c(F)c(/C=N/NC(=S)Nc2cccnc2)c(F)c1F	IL1B secr inh -102, TDP1 cell noCPT 18µM, DT40 TDP1 CPT inconclusive
CC(=O)Nc1ccc(S(=O)(=O)N(C)CC(=O)NNC(=O)Cc2nc3ccccc3n2C)cc1	none
CS(=O)(=O)NCC(c1ccco1)N1CCN(c2ccccc2)CC1 (centres undefined)	none (no result: IL1B secr inh, CtBP-E1A blk, Six1-Eya2 inh)
COC(=O)c1ccc(-n2nnc(-c3nc(-c4ccccc4Cl)no3)c2C)cc1	none (no result: IL1B secr inh, CtBP-E1A blk, Six1-Eya2 inh)
COc1ccccc1CNC(=O)CCCn1c(=O)c2ccccc2n(Cc2ccccc2C#N)c1=O	TDP1 cell noCPT 4.6µM, DT40 TDP1 CPT 26µM (no result: IL1B secr inh, CtBP-E1A blk, Six1-Eya2 inh)
CC1Nc2ncnc(N3CCc4ccccc4C3)c2N(Cc2ccccc2)C1=O (centres undefined)	TDP1 cell noCPT inconclusive, DT40 TDP1 CPT 21µM (no result: TDP1 block)
CCN1CCN(Cc2ccc(NC(=O)Nc3ccccc3Cl)cc2)CC1	TDP1 cell noCPT inconclusive, DT40 TDP1 CPT inconclusive
